Several values for one entry are separate records, joined by “and”; a condition that tells them apart may be missing. Equal values may be shown once. Inconclusive results are not listed. A call without a number means that no potency is given here. More than one record can exist for a structure, and the calls need not agree. Activity calls are given as the source filed them. Calls come from the whole dose curve; as a rule, active = well fitted inhibition curve with a large enough effect in the repeat runs; inconclusive = weak or mixed curves; inactive = no such curve, though single readings can be large or run the other way.
These compounds were tested against Cytochrome P450 3A4 (Homo sapiens) (UniProt P08684) (assay: Cytochrome P450 Family 3 Subfamily A Member 4 (CYP3A4) small molecule antagonists: luciferase reporter qHTS assay (AID 1671201; note: nearly all actives have a fitted effect of over 50% in size)). Conditions: P450-Glo CYP3A4 enzyme, luciferin luminescence, 1 h; series mostly up to 115 µM.
Text: National Center for Advancing Translational Sciences [NCATS]
U.S. Environmental Protection Agency [EPA]
National Institutes of Environmental Health Sciences [NIEHS]
National Toxicology Program [NTP]
U.S. Food and Drug Administration [FDA]
Cytochrome P450 (CYP) enzymes are membrane-bound hemeproteins that play a key role in metabolism of drugs and xenobiotics. Evaluation of the effect of chemicals on CYP isozymes is useful to minimize the adverse drug reactions and toxicities in drug development process. Tox21 chemicals were tested for their effect on CYP enzyme activities by using P450-Glo (TM) screening systems (Promega Corporation, Madison, WI). These systems provide a luminescent method containing proluciferin substrates and are converted to luciferin products by CYP isozymes. The luciferin products formed are detected with a luciferin detection reagent, and the amount of light produced is proportional to CYP activity. P450-Glo (TM) CYP3A4 screening system (Catalog. No. V9910) was used to detect the compounds that interfere in CYP3A4 activity. The positive control compound used for CYP3A4 assay is ketoconazole (Sigma-Aldrich, St. Louis, MO).
Tox21 Assay Protocol Summary:
Two ul of enzyme-substrate mix was dispensed into medium binding white/solid 1536-well plates (Greiner Bio-One North America Inc., Monroe, NC) using a BioRaptr Flying Reagent Dispenser (FRD, Beckman Coulter, Brea, CA). Compounds dissolved in DMSO and positive control (ketoconazole) were transferred to the assay plates at 23 nl using a Pintool station (Wako, San Diego, CA). The assay plates were incubated at room temperature for 10 min. Then 2 ul of NADPH regeneration solution was added to each well of the assay plates using an FRD and incubated at room temperature for 1 h. The reaction was stopped by adding 4 ul of detection reagent using an FRD and after 20 min incubation at room temperature the luminescence signal was measured using a ViewLux plate reader (Perkin Elmer, Shelton, CT). Data were expressed as relative luminescence units.
Potency is the fitted concentration of half-maximal effect.

Sequence of Cytochrome P450 3A4 (Homo sapiens) (P08684 whole entry, looked up): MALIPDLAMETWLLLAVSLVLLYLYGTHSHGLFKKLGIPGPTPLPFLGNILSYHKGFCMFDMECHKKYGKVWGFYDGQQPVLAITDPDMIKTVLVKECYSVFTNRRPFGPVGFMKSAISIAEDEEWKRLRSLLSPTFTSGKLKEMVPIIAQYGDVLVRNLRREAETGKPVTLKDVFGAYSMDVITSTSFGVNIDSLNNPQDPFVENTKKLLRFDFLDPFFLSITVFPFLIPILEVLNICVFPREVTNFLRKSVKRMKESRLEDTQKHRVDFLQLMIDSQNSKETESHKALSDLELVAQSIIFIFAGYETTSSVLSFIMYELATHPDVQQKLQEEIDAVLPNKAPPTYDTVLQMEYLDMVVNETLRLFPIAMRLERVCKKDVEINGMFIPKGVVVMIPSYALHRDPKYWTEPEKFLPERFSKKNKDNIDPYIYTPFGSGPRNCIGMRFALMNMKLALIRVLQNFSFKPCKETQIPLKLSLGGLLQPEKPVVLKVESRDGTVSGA

| SMILES | Potency |
| --- | --- |
| CC(=O)Nc1ccc(C(=O)O)cc1 | inactive |
| CC(=O)CCc1ccccc1 | inactive |
| CCc1ccc(O)cc1 | inactive |
| C=C(C)C(=O)OCCCCCC | inactive |
| O=C(Cl)c1c(Cl)c(Cl)c(C(=O)Cl)c(Cl)c1Cl | inactive |
| CS(=O)(=O)c1ccc([C@@H](O)[C@@H](CO)NC(=O)C(Cl)Cl)cc1 | inactive |
| Cn1c([N+](=O)[O-])cnc1COC(N)=O | inactive |
| C[C@@H]1O[C@@H](OC[C@H]2O[C@@H](Oc3c(-c4ccc(O)c(O)c4)oc4cc(O)cc(O)c4c3=O)[C@H](O)[C@@H](O)[C@@H]2O)[C@H](O)[C@H](O)[C@H]1O | inactive |
| CCCCOCCOCCOC(=O)CCCCC(=O)OCCOCCOCCCC | 20.1 µM (active) and 31.7 µM (active) |
| O=Nc1ccc(O)cc1 | inactive |
| CC(C)n1c(/C=C/[C@@H](O)C[C@@H](O)CC(=O)O)c(-c2ccc(F)cc2)c2ccccc21 | inactive |
| O=C(O)c1ccc([N+](=O)[O-])cc1 | inactive |
| NCc1cccc(CN)c1 | 36.6 µM (active) and 2.83 µM (active) |
| CC(C)(C)C(=O)C1C(=O)c2ccccc2C1=O | 28 µM (active) |
| Oc1ccc2ccccc2c1N=Nc1ccccc1 | 6.33 µM (active) and 20 µM (active) |
| CCCCCCCCCCCCOCC1CO1 (stereo not given) | inactive |
| ClC1=C(Cl)C(Cl)(Cl)C(Cl)=C1Cl | inactive |
| Nc1c(S(=O)(=O)O)cc(Br)c2c1C(=O)c1ccccc1C2=O | inactive |
| CCOC(=O)C1OC1c1ccccc1 (stereo not given) | inactive |
| COC(=O)Nc1nc2ccc(Sc3ccccc3)cc2[nH]1 | inactive |

| SMILES | Potency |
| --- | --- |
| O=C(O)c1cc(-c2ccccc2)nc2ccccc12 | inactive |
| CC1=C(/C=C/C(C)=C/C=C/C(C)=C/CO)C(C)(C)CCC1 | 18.1 µM (active) and 11.9 µM (active) |
| CC(C)Cc1ccccc1 | inactive |
| CCCCNC(N)=O | inactive |
| O=C(c1cc(O)c(O)c(O)c1)c1ccc(O)c(O)c1O | inactive |
| CNC[C@H](O)[C@@H](O)[C@H](O)[C@H](O)CO | inactive |
| CCCCCCCCC | inactive |
| O=C(c1ccc(O)cc1)c1ccc(O)cc1O | 7.18 µM (active) and 22.4 µM (active) |
| CC(C)(CO)COC(=O)C(C)(C)CO | inactive |
| Cc1cc(=O)[nH]c(C(C)C)n1 | inactive |
| CCCCC(CC)COC(=O)/C=C\C(=O)OCC(CC)CCCC (stereo not given) | 5.64 µM (active) |
| COCC(C)O (stereo not given) | inactive |
| CCc1ccccc1O | 31.6 µM (active) and inactive |
| NCCNCCNCCNCCN | inactive |
| Clc1ccc(Cl)c(Cl)c1Cl | inactive |
| CCCCOCCO | inactive |
| OCCOCCOCCOCCO | inactive |
| COC(=O)c1ccc(C(=O)OC)cc1 | inactive |
| C=C(C#N)C(=O)OCC | inactive |
| OC[C@@H](O)[C@H](O)[C@H](O)[C@@H](O)CO | inactive |

Source: PubChem BioAssay (Tox21)
